# Data: PubChem BioAssay (EPA / NIEHS)
# Inconclusive results are not listed. Calls of active or inactive are those of the source. How the source made its calls: active means hit-call score of the fitted dose curve at least 0.9, where 1 is the maximum; inconclusive means response in the unintended direction; inactive means score below 0.9.
# Read-out: Broad substrate specificity ATP-binding cassette transporter ABCG2 (Homo sapiens) (UniProt Q9UNQ0)
# Experiment: CLD_ABCG2_48hr: CellzDirect (CLD) Gene Expression Assay for ABC Transporter (ABCG2) at 48 hours (AID 2283704);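 on AC50: potency for induction of ABCG2 mRNA above the DMSO baseline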
# Procedure: CLD_48hr is a cell-based, multiplexed-readout assay that uses hepatocyte, a human liver primary cell, with measurements taken at 48 hours after chemical dosing in a 96-well plate.CLD_ABCG2_48hr is one of 16 assay component(s) measured or calculated from the CLD_48hr assay. It is designed to make measurements of mRNA induction, a form of inducible reporter, as detected with chemiluminescence signals by Quantitative Nuclease Protection Assay (qNPA) technology.Data from the assay component CLD_ABCG2_48hr was analyzed at the endpoint, CLD_ABCG2_48hr, in the positive analysis fitting direction relative to DMSO as the negative control and baseline of activity. Using a type of inducible reporter, gain-of-signal activity can be used to understand changes in the reporter gene as they relate to the gene ABCG2. Furthermore, this assay endpoint can be referred to as a primary readout. To generalize the intended target to other relatable targets, this assay endpoint is annotated to the transporter intended target family, where subfamily is ABC transporter.
# Human hepatocyte cultures were treated daily for two consecutive days with fresh dosing solutions containing appropriate concentrations of the 320 ToxCast chemicals (chemical identities were blinded to CellzDirect and other ToxCast collaborators), vehicle control (0.2% DMSO), and positive control inducers as summarized in Table 1. Due to the large number of treatment groups and chemicals examined, the ToxCast chemicals were divided into two groups (spanning two independent cultures of hepatocytes from separate donor preparations (Hu778: ToxCast plates 1 and 2; Hu776: ToxCast plates 3 and 4). Each preparation of human hepatocyte cultures was treated with respective vehicle control, medium only control, set of six positive controls/reference chemicals for the five hepatic receptor pathways, and a subset of eight of the ToxCast chemicals (indoxacarb, pyrithiobac-sodium, norflurazon, cyhalofop-butyl, methomyl, thiram, acetochlor, and propiconazole). These replicate data, coupled with internal replicates designed within the blinded ToxCast chemical library, provided additional data to evaluate interindividual differences between hepatocyte preparations and their potential impact on chemical profiles.Cell morphology and integrity were evaluated using phase-contrast microscopy as an indicator of hepatocyte cell health (Tyson & Green, 1987). Cultures for each treatment group (i.e., media, vehicle [0.2% DMSO], positive control inducers [multiple concentrations], and the ToxCast chemicals [multiple concentrations]) were observed and cell morphology was assessed relative to vehicle control cultures at each harvest time point (0, 6, 24, or 48 h). […] Images were evaluated at the conclusion of the study to assess changes in cell integrity and account for the effects of chemical exposure on uncharacteristic changes in concentration-dependent gene expression profiles. The results from these determinations of apparent cytotoxicity were annotated (yes/no) alongside the corresponding qNPA data for reference.At the conclusion of each treatment period, hepatocyte cultures (96-well) were washed with 1 volume of HBSS, lysed by addition of 25 ul ArrayPlate lysis buffer (HTG, Tucson, AZ), and 70 ul/well of Denaturation Oil, denatured by incubation at 95C for 10 min, and frozen at approximately -70C until analysis by nuclease protection assay (qNPA) (Roberts et al., 2007). For qNPA analysis, cell lysates were thawed at 50C for approximately 30 min, qNPA probes were added, and samples were incubated at 95C for 10 min to begin the detection process by denaturing the target RNA, dissociating the duplexes and secondary structure hybridization. At the conclusion of the hybridization period, S1 nuclease reagent was added to each sample to digest all nonprotected nucleotides at 50C for 60-90 min. […]
# Broad substrate specificity ATP-binding cassette transporter ABCG2 (Homo sapiens), sequence (Q9UNQ0 whole entry, looked up): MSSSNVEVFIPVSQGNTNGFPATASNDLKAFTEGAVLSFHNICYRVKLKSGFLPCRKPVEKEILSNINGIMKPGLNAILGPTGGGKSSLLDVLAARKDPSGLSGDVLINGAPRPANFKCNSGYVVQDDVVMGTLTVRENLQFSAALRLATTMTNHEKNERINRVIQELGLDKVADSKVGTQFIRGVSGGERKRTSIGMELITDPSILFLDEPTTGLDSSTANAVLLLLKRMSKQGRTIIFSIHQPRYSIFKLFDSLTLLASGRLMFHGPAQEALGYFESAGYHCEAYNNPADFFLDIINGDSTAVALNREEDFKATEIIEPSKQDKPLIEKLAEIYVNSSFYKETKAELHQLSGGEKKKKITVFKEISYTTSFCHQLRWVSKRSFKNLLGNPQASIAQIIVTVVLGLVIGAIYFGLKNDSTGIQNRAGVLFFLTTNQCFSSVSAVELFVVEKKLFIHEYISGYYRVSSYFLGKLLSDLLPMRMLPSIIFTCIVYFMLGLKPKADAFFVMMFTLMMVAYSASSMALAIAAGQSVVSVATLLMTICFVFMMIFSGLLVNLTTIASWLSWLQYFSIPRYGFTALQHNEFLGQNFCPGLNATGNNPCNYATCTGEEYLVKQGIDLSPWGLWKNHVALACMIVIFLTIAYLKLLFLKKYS
SMILES,outcome,AC50
CCCCOC(=O)[C@@H](C)Oc1ccc(Oc2ccc(C#N)cc2F)cc1,inactive,
CC(C1CC1)C(O)(Cn1cncn1)c1ccc(Cl)cc1 (stereo not given),inactive,
CCc1cccc(C)c1N(C(=O)CCl)C(C)COC (stereo not given),inactive,
C=C(C)[C@H]1Cc2c(ccc3c2O[C@@H]2COc4cc(OC)c(OC)cc4[C@@H]2C3=O)O1,,0.309 µM (active)
CCCOCC(=Nc1ccc(Cl)cc1C(F)(F)F)n1ccnc1,,20 µM (active)
CCCSP(=O)(OCC)Oc1ccc(Br)cc1Cl (stereo not given),inactive,
S=C1NCCN1,inactive,
CSC1=N[C@@](C)(c2ccccc2)C(=O)N1Nc1ccccc1,inactive,
C#CCC1=C(C)C(OC(=O)C2C(C=C(C)C)C2(C)C)CC1=O (stereo not given),inactive,
CCOP(=O)(SC(C)CC)N1CCSC1=O (stereo not given),inactive,
COP(=O)(NC(C)=O)SC (stereo not given),inactive,
O=c1ccc(=O)[nH][nH]1,inactive,
C[N+]1(C)CCCCC1,inactive,
CC[C@H](C)[C@H]1O[C@]2(C=C[C@@H]1C)C[C@@H]1C[C@@H](C/C=C(\C)[C@@H](O[C@H]3C[C@H](OC)[C@@H](O[C@H]4C[C@H](OC)[C@@H](NC)[C@H](C)O4)[C@H](C)O3)[C@@H](C)/C=C/C=C3\CO[C@@H]4[C@H](O)C(C)=C[C@@H](C(=O)O1)[C@]34O)O2,inactive,
CC(C)=CC1C(C(=O)OCN2C(=O)C3=C(CCCC3)C2=O)C1(C)C (stereo not given),inactive,
COP(=O)(OC)C(O)C(Cl)(Cl)Cl (stereo not given),inactive,
CCOC(=O)CC(SP(=O)(OC)OC)C(=O)OCC (stereo not given),inactive,
FC(F)C(F)(F)OCC(Cn1cncn1)c1ccc(Cl)cc1Cl (stereo not given),inactive,
CN1COCN(Cc2cnc(Cl)s2)C1=N[N+](=O)[O-],inactive,
CN(C)C(=O)Nc1cccc(C(F)(F)F)c1,inactive,

SMILES,outcome,AC50
COc1cc(OC)nc(Sc2cccc(Cl)c2C(=O)O)n1,inactive,
CNC(=O)ON=C(SC)C(=O)N(C)C,inactive,
CC(COc1ccc(Oc2ccccc2)cc1)Oc1ccccn1 (stereo not given),inactive,
CCCOc1nn(C(=O)NS(=O)(=O)c2ccccc2C(=O)OC)c(=O)n1C,inactive,
CCCCOC(=O)c1ccccc1C(=O)O,inactive,
N#CSCSC#N,inactive,
CCOP(=S)(OCC)Oc1ccc2c(C)c(Cl)c(=O)oc2c1,inactive,
CCCCN(CC)c1c([N+](=O)[O-])cc(C(F)(F)F)cc1[N+](=O)[O-],inactive,
CCCSP(=O)(OCC)SCCC,inactive,
CCCCSP(=O)(SCCCC)SCCCC,,33.5 µM (active)
CCc1cnc(C2=NC(C)(C(C)C)C(=O)N2)c(C(=O)O)c1 (stereo not given),inactive,
CCOP(=S)(Oc1cnc(C(C)(C)C)nc1)OC(C)C (stereo not given),inactive,
CC1=NNC(=O)N(/N=C/c2cccnc2)C1,inactive,
CCOP(=O)(OCC)Oc1cc(C)nc(C(C)C)n1,inactive,
CCOP(=S)(OCC)OC(Cl)C(Cl)(Cl)Cl (stereo not given),inactive,
CON=C(C(=O)OC)c1ccccc1CON=C(C)c1cccc(C(F)(F)F)c1,inactive,
C[Si](Cn1cncn1)(c1ccc(F)cc1)c1ccc(F)cc1,,31.6 µM (active)
COP(=O)(OC)SCn1c(=O)oc2cc(Cl)cnc21,inactive,
CCc1cccc(CC)c1N(COC)C(=O)CCl,inactive,
CC(Oc1cccc(Cl)c1)C(=O)O (stereo not given),inactive,
